Results filed as inconclusive are left out. Where a call stands in place of a potency, no number is given. The source made the active and inactive calls. Calls follow the shape of the dose curve; as a rule, active = well fitted curve in the direction sought with a large enough effect; inconclusive = small, poorly fitted or top-dose-only effect, or effect the other way, or another doubt; inactive = no such curve, though single readings can be large or run the other way.
target: Lysosomal acid glucosylceramidase (Homo sapiens) (UniProt P04062); assay: qHTS Assay for Inhibitors and Activators of N370S glucocerebrosidase as a Potential Chaperone Treatment of Gaucher Disease: Purified N370S Glucocerebrosidase; settings: purified N370S GC, 4-MU-glucoside fluorescence, 40 min; series mostly up to 76.9 µM
Sequence (P04062 whole entry N409S): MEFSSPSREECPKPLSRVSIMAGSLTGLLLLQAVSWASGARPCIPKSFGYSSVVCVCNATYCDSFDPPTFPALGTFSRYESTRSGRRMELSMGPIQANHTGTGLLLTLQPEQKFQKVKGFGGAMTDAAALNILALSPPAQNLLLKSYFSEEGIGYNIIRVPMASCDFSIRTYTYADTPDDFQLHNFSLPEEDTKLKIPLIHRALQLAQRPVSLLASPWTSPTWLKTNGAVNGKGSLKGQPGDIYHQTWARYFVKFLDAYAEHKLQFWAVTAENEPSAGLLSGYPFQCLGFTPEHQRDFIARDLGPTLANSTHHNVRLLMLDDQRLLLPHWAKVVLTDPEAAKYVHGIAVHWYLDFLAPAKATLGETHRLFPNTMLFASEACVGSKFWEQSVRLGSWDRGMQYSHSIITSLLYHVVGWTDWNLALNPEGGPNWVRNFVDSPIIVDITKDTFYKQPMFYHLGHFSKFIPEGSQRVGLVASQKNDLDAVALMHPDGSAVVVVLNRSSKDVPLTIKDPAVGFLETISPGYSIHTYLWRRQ
Source text: NIH Chemical Genomics Center [NCGC] NIH Molecular Libraries Probe Production Centers Network [MLPCN] MLPCN Grant: MH086442-01 Assay Submitter (PI): Wei Zheng Glucocerebrosidase (GC) catalyzes the hydrolysis of beta-glucocerebroside to glucose and ceramide in lysosomes. Mutations in the glucocerebrosidase gene result in Gaucher disease, an autosomal recessive lysosomal storage disorder. Many of the mutations encountered in patients with Gaucher disease are missense alterations that may cause misfolding, decreased stability and/or mistrafficking of this lysosomal protein. […] These inhibitors include iminosugar analogs and three non-iminosugar inhibitors identified from a previous HTS of 62,000 compounds with the wild type recombinant enzyme. However, the enhancement of enzyme activity by the chaperone action of an enzyme inhibitor must be balanced against the direct inhibition of the enzyme. An enzyme activator could also function as a chaperone by binding to the enzyme and helping to correct its misfolding and mistrafficking. While activators for GC have not yet been identified, they may have better therapeutic potential than inhibitors. Therefore the discovery and development of chemical activators may provide a new strategy for the chaperone therapy. We have optimized a new assay using N370S mutant GC derived from the spleen of a Gaucher patient. […] In addition, the MLPCN compound library has expanded, which increases the chance of finding new and better probes. This assay characterizes compound activity using purified mutant enzyme instead of tissue homogenate. Compound activity differences may be due to the absence of endogenous cofactors found in tissue homogenate.
NCGC Assay Protocol Summary: This is a fluorogenic enzyme assay with 4-methylumbelliferyl-beta-D-glucopyranoside as the substrate and purified N370S glucocerebrosidase as the enzyme preparation. Upon the hydrolysis of this fluorogenic substrate, the resulting product, […] which can be detected by a standard fluorescence plate reader. Data were normalized to the controls for basal activity (without enzyme) and 100% activity (with enzyme). The AC50 values were determined from concentration-response data modeled with the standard Hill equation. Assay buffer: 50 mM citric acid (titrated with potassium phosphate to pH 5.0), 100 mM potassium chloride, 10 mM sodium chloride, 1 mM magnesium chloride, 0.01% Tween-20. 1536-well assay protocol: (1) Add 2 ul/well of glucocerebrosidase enzyme solution (5 nM final) (2) Add 23 nL compounds in DMSO solution. The final titration was 0.5 nM to 58 uM. (3) Add 2 ul of substrate (1 mM final) (4) Incubate at 37C for 40 min. (5) Add 2 ul stop solution (1M NaOH and 1M Glycine mixture, pH 10) (6) Detect the assay plate in a ViewLux plate reader (PerkinElmer) with Ex=365 nm and Em=440nm. Keywords: Glucocerebrosidase, beta-glucosidase, Gaucher Disease, pharmacological chaperone, chaperone therapy, high throughput screening, glucocerebrosidase inhibitor, MLSMR, MLSCN, NIH Roadmap, qHTS and NCGC

SMILES | Potency
O=S(=O)(c1ccc2ccccc2c1)N1CCN(c2nc(-c3cccs3)nc3ccccc23)CC1 | inactive
Cc1ccc(-c2nc(N3CCN(S(=O)(=O)c4ccc(F)cc4)CC3)c3ccc(Cl)cc3n2)cc1 | inactive
COc1ccc(-c2nc(N3CCN(S(=O)(=O)c4ccc(C)cc4)CC3)c3ccccc3n2)cc1 | inactive
NS(=O)(=O)c1ccc(S(=O)(=O)N2CCN(c3nc(-c4cccs4)nc4ccccc34)CC2)cc1 | inactive
O=S(=O)(c1ccc(F)cc1)N1CCN(c2nc(-c3cccs3)nc3cc(Cl)ccc23)CC1 | inactive
O=C(c1ccc2c(c1)OCCO2)N1CCN(c2nc(-c3cccs3)nc3ccccc23)CC1 | inactive
COc1ccc(-c2nc(N3CCN(S(=O)(=O)c4ccc(F)cc4)CC3)c3ccccc3n2)cc1 | inactive
O=S(=O)(c1ccc(F)cc1)N1CCN(c2nc(-c3ccc(F)cc3)nc3cc(Cl)ccc23)CC1 | inactive
OCCNc1nc(-c2cccs2)nc2ccccc12 | inactive
N#Cc1ccc(S(=O)(=O)N2CCN(c3nc(-c4cccs4)nc4ccccc34)CC2)cc1 | inactive
CC(C)(C)c1ccc(S(=O)(=O)N2CCN(c3nc(-c4cccs4)nc4ccccc34)CC2)cc1 | inactive
O=S(=O)(c1cccs1)N1CCN(c2nc(-c3cccs3)nc3ccccc23)CC1 | inactive
O=S(=O)(c1ccc(Cl)cc1)N1CCN(c2nc(-c3cccs3)nc3ccccc23)CC1 | inactive
O=S(=O)(c1ccccc1Cl)N1CCN(c2nc(-c3cccs3)nc3ccccc23)CC1 | inactive
CC(C)(C)C(=O)OCCNc1nc(-c2ccccc2)nc2ccccc12 | 8.91 µM (active)
O=S(=O)(c1cccc2ccccc12)N1CCN(c2nc(-c3cccs3)nc3ccccc23)CC1 | inactive
O=S(=O)(c1ccc(Cl)cc1)N1CCN(c2nc(-c3cccc(Br)c3)nc3ccccc23)CC1 | inactive
Cc1ccc(S(=O)(=O)N2CCN(c3nc(-c4cccs4)nc4ccccc34)CC2)cc1 | inactive
O=S(=O)(c1ccc(Cl)cc1)N1CCN(c2nc(-c3ccc(F)cc3)nc3cc(Cl)ccc23)CC1 | inactive
S=C(NCCCc1cnc[nH]1)NCCCN(Cc1ccc(Cl)c(Cl)c1)c1ccc(Br)cn1 | 2.51 µM (active)

SMILES | Potency
O=S(=O)(Cc1ccccc1)N1CCN(c2nc(-c3cccs3)nc3ccccc23)CC1 | inactive
Cc1ccc(S(=O)(=O)N2CCN(c3nc(-c4ccc(F)cc4)nc4cc(Cl)ccc34)CC2)cc1 | inactive
O=S(=O)(c1ccc2c(c1)OCCO2)N1CCN(c2nc(-c3cccs3)nc3ccccc23)CC1 | inactive
CC(C)C(C)NC(=O)CSc1nc2scc(-c3ccco3)c2c(=O)n1-c1ccccc1 (centres undefined) | inactive
Cc1cc(C)cc(N(CC(=O)NC2CCCCCC2)S(=O)(=O)c2c(C)[nH]c(=O)[nH]c2=O)c1 | 1.58 µM (active)
O=S(=O)(c1ccc(F)cc1)N1CCN(c2nc(-c3ccccc3)nc3cc(Cl)ccc23)CC1 | inactive
O=S(=O)(c1ccccc1)N1CCN(c2nc(-c3ccc(F)cc3)nc3cc(Cl)ccc23)CC1 | inactive
Cc1cccc(S(=O)(=O)N2CCN(c3nc(-c4cccs4)nc4ccccc34)CC2)c1 | inactive
COc1ccc(S(=O)(=O)N2CCN(c3nc(-c4cccs4)nc4ccccc34)CC2)cc1 | inactive
O=S(=O)(c1cccc(C(F)(F)F)c1)N1CCN(c2nc(-c3cccs3)nc3cc(Cl)ccc23)CC1 | inactive
O=S(=O)(c1ccc(F)cc1)N1CCN(c2nc(-c3cccc(Br)c3)nc3ccccc23)CC1 | inactive
O=S(=O)(c1ccc(Cl)cc1)N1CCN(c2nc(-c3ccc(Cl)cc3)nc3ccccc23)CC1 | inactive
O=S(=O)(c1ccc(Cl)cc1)N1CCN(c2nc(Nc3cc(Cl)ccc3O)nc3ccccc23)CC1 | 14.1 µM (active)
c1csc(-c2nc(NCC3CCCO3)c3ccccc3n2)c1 (centres undefined) | inactive
COc1ccc(-c2nc(N3CCN(S(=O)(=O)c4ccccc4)CC3)c3ccccc3n2)cc1 | inactive
O=S(=O)(c1ccccc1C(F)(F)F)N1CCN(c2nc(-c3cccs3)nc3ccccc23)CC1 | inactive
COc1cccc(S(=O)(=O)N2CCN(c3nc(-c4cccs4)nc4ccccc34)CC2)c1 | inactive
O=S(=O)(c1ccc2c(c1)OCCO2)N1CCN(c2nc(-c3ccccc3)nc3ccccc23)CC1 | inactive
Cc1ccccc1S(=O)(=O)N1CCN(c2nc(-c3cccs3)nc3ccccc23)CC1 | inactive

Source: PubChem BioAssay AID2597 (National Center for Advancing Translational Sciences (NCATS), 2010)
